Eight compounds from PubChem BioAssay (NCI) can be followed below.

This is part of a sample that, as a whole, favours compounds with a hit. Of some 79,000 tested, about 15% had one in any assay. A number with no mark means an inactive call. Activity calls are given as the source filed them. Cut-off read from the data, not from the text of the source: active = growth inhibition above about 70%; inactive = the rest.

A short description of experiment [1]: NCI Yeast Anticancer Drug Screen. Data for the rad50 strain (AID 155).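 Note: 0% = growth of vehicle-only cultures of the same strain.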 Conditions: S. cerevisiae rad50 strain growth inhibition, stronger effect = higher value. A digest of the protocol: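 Growth of the mutant yeast was measured after compound exposure and referenced to vehicle-treated cultures.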
Experiment [2] is described as follows: NCI Yeast Anticancer Drug Screen. Data for the mec2-1 strain (AID 157). Conditions: S. cerevisiae mec2-1 strain, stronger effect = higher value. A digest of the protocol:
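Mutant yeast (mec2-1) grown with compound; growth inhibition relative to vehicle control reported.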

Experiment [3] is described as follows: NCI Yeast Anticancer Drug Screen. Data for the sgs1 mgt1 strain (AID 161).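 Note: 0% = growth of cultures given vehicle only.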 Conditions: S. cerevisiae sgs1 mgt1 strain, stronger effect = higher value. The procedure, abridged: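 Yeast cells carrying a defined DNA-repair defect were exposed to test compounds. Growth inhibition was measured relative to vehicle-treated controls.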
The nature of experiment [4]: NCI Yeast Anticancer Drug Screen. Data for the cln2 rad14 strain (AID 165).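 Note: 0% = growth equal to vehicle treated cultures.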 Conditions: S. cerevisiae cln2 rad14 strain, stronger effect = higher value. The procedure, abridged: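 Readout is yeast growth inhibition versus vehicle-treated controls, using a strain with cln2 and rad14 alterations exposed to compound.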
Experiment [5] is described as follows: NCI Yeast Anticancer Drug Screen. Data for the bub3 strain (AID 167). The following applies: S. cerevisiae bub3 mutant strain, stronger effect = higher value. A digest of the protocol:
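Whole-cell yeast assay. The mutant strain was incubated with compounds, and growth inhibition was determined by comparison with vehicle-treated cells.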

Experiment [6] is described as follows: NCI Yeast Anticancer Drug Screen. Data for the mlh1 rad18 strain (AID 175). Conditions: S. cerevisiae mlh1 rad18 strain growth inhibition, stronger effect = higher value. The procedure, abridged: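 Genetically defined yeast (DNA repair-deficient) exposed to compounds; growth inhibition determined relative to vehicle.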
Where [7] appears, read: at 5.0 µM (retest, dose inferred, filed as 0.5).
Where [8] appears, read: at 50.0 µM (retest, dose inferred, filed as 5.0).

On to `O=C(CCl)[O][Bi]([O]C(=O)CCl)([c]1ccccc1)([c]1ccccc1)[c]1ccccc1`, for which the growth inhibition was 10% in experiment [1] (setting [7]); 51% in experiment [1] (setting [8]); 13% in experiment [1] (at 50.0 µM); 11% in experiment [2] (setting [7]); 58% in experiment [2] (setting [8]); 15.7% in experiment [2] (at 50.0 µM). For the same compound, the growth inhibition in experiment [3] (setting [7]) is 32%; in experiment [3] (setting [8]), 83% (active); in experiment [3] (at 50.0 µM), -8.4%; in experiment [4] (setting [7]), 26%; in experiment [4] (setting [8]), 59%; in experiment [4] (at 50.0 µM) it was 5.75%. Further, the growth inhibition in experiment [5] (setting [7]) is 31%; in experiment [5] (setting [8]), 85% (active); in experiment [5] (at 50.0 µM), 10.2%; in experiment [6] (setting [7]), 17%; in experiment [6] (setting [8]), 71% (active); in experiment [6] (at 50.0 µM) it was 23.1%.

For the compound `COC(=O)[C@@H]1c2cc3c(c(O)c2[C@@H](OC)C[C@@]1(C)O)C(=O)c1c(O)cc2c(c1C3=O)OC1O[C@@]2(C)[C@H](O)[C@@H](N(C)C)[C@@H]1O`, the growth inhibition was 15% in experiment [1] (setting [7]); 98% (active) in experiment [1] (setting [8]); 64.2% in experiment [1] (at 50.0 µM); 10% in experiment [2] (setting [7]); 95% (active) in experiment [2] (setting [8]); 94% (active) in experiment [2] (at 50.0 µM). Moreover, the growth inhibition is 9% in experiment [3] (setting [7]); 98% (active) in experiment [3] (setting [8]); 94% (active) in experiment [3] (at 50.0 µM); 4% in experiment [4] (setting [7]); 97% (active) in experiment [4] (setting [8]); 87.5% (active) in experiment [4] (at 50.0 µM). Further, the growth inhibition was 5% in experiment [5] (setting [7]); 97% (active) in experiment [5] (setting [8]); 92.8% (active) in experiment [5] (at 50.0 µM); 12% in experiment [6] (setting [7]); 97% (active) in experiment [6] (setting [8]); 92.4% (active) in experiment [6] (at 50.0 µM).

Take `c1ccc(Cn2nnnc2-c2ccccc2)cc1`: the growth inhibition in experiment [1] (setting [7]) is -151%; in experiment [1] (setting [8]), -125%; in experiment [1] (at 50.0 µM), 23.8%; in experiment [2] (setting [7]) it was -53%; in experiment [2] (setting [8]) it was -43%; in experiment [2] (at 50.0 µM), 43.5%. Also, the growth inhibition is -66% in experiment [3] (setting [7]); -61% in experiment [3] (setting [8]); 1.75% in experiment [3] (at 50.0 µM); -55% in experiment [4] (setting [7]); -33% in experiment [4] (setting [8]); 80.5% (active) in experiment [4] (at 50.0 µM). Moreover, the growth inhibition in experiment [5] (setting [7]) is -70%; in experiment [5] (setting [8]), -57%; in experiment [5] (at 50.0 µM), 5.45%; in experiment [6] (setting [7]) it was -147%; in experiment [6] (setting [8]) it was -89%; in experiment [6] (at 50.0 µM), 14.3%.

On to `Cc1ccccc1CN(C)CCO`, for which the growth inhibition in experiment [1] (setting [7]) was 0%; in experiment [1] (setting [8]) it was -8%; in experiment [1] (at 50.0 µM), 65.7%; in experiment [2] (setting [7]), -1%; in experiment [2] (setting [8]) it was 2%; in experiment [2] (at 50.0 µM) it was 17.3%. The growth inhibition in experiment [3] (setting [7]) is 2%; in experiment [3] (setting [8]), 13%; in experiment [3] (at 50.0 µM) it was 14.1%; in experiment [4] (setting [7]), -8%; in experiment [4] (setting [8]), -1%; in experiment [4] (at 50.0 µM) it was 56.8%. The growth inhibition is -5% in experiment [5] (setting [7]); -5% in experiment [5] (setting [8]); 13.6% in experiment [5] (at 50.0 µM); -5% in experiment [6] (setting [7]); -6% in experiment [6] (setting [8]); 13.8% in experiment [6] (at 50.0 µM).

Regarding `COC(=O)c1c(/C(=N/Nc2ccc([N+](=O)[O-])cc2)[N+](=O)[O-])ssc1=N`, the growth inhibition was 14% in experiment [1] (setting [7]); 37% in experiment [1] (setting [8]); 21.1% in experiment [1] (at 50.0 µM); 0% in experiment [2] (setting [7]); 44% in experiment [2] (setting [8]); 24.9% in experiment [2] (at 50.0 µM). Besides, the growth inhibition in experiment [3] (setting [7]) was 13%; in experiment [3] (setting [8]) it was 60%; in experiment [3] (at 50.0 µM) it was 27.6%; in experiment [4] (setting [7]), 6%; in experiment [4] (setting [8]) it was 23%; in experiment [4] (at 50.0 µM), 27.9%. In addition, the growth inhibition in experiment [5] (setting [7]) is 6%; in experiment [5] (setting [8]), 40%; in experiment [5] (at 50.0 µM), 24.9%; in experiment [6] (setting [7]) it was 15%; in experiment [6] (setting [8]), 54%; in experiment [6] (at 50.0 µM), 70.9% (active).

Consider `CC(=O)n1c(=S)n(C(C)=O)c2ccccc21`, for which the growth inhibition in experiment [1] (setting [7]) is 2%; in experiment [1] (setting [8]), 83% (active); in experiment [1] (at 50.0 µM), 51.5%; in experiment [2] (setting [7]), -16%; in experiment [2] (setting [8]), 89% (active); in experiment [2] (at 50.0 µM), 54.4%. Moreover, the growth inhibition in experiment [3] (setting [7]) is -24%; in experiment [3] (setting [8]), 76% (active); in experiment [3] (at 50.0 µM) it was 40.2%; in experiment [4] (setting [7]), 10%; in experiment [4] (setting [8]), 39%; in experiment [4] (at 50.0 µM), 67.8%. Further, the growth inhibition in experiment [5] (setting [7]) was -23%; in experiment [5] (setting [8]), 76% (active); in experiment [5] (at 50.0 µM), 71.1% (active); in experiment [6] (setting [7]), -13%; in experiment [6] (setting [8]), 94% (active); in experiment [6] (at 50.0 µM), 30.1%.

On to `C1CCN(c2nc(N3CCOCC3)c3[nH]c(N4CCCCC4)nc3n2)CC1`, for which the growth inhibition in experiment [1] (setting [7]) is 1%; in experiment [1] (setting [8]), 84% (active); in experiment [1] (at 50.0 µM) it was 35%; in experiment [2] (setting [7]), 5%; in experiment [2] (setting [8]), 90% (active); in experiment [2] (at 50.0 µM), 35.4%. Moreover, the growth inhibition in experiment [3] (setting [7]) is 2%; in experiment [3] (setting [8]) it was 86% (active); in experiment [3] (at 50.0 µM), 46.4%; in experiment [4] (setting [7]), 8%; in experiment [4] (setting [8]), 49%; in experiment [4] (at 50.0 µM), 60.1%. Further, the growth inhibition was 0% in experiment [5] (setting [7]); 71% (active) in experiment [5] (setting [8]); 49.6% in experiment [5] (at 50.0 µM); -2% in experiment [6] (setting [7]); 68% in experiment [6] (setting [8]); 36.5% in experiment [6] (at 50.0 µM).

Turning to `O=S(=O)(Nc1ccccn1)c1ccc(NCc2c3ccccc3nc3cc(Cl)ccc23)cc1`, the growth inhibition in experiment [1] (setting [7]) was 0%; in experiment [1] (setting [8]), 65%; in experiment [1] (at 50.0 µM), 65.9%; in experiment [2] (setting [7]), 4%; in experiment [2] (setting [8]), 37%; in experiment [2] (at 50.0 µM) it was 55.2%. For the same compound, the growth inhibition in experiment [3] (setting [7]) was -2%; in experiment [3] (setting [8]), 66%; in experiment [3] (at 50.0 µM), 54.5%; in experiment [4] (setting [7]), 6%; in experiment [4] (setting [8]), 36%; in experiment [4] (at 50.0 µM) it was 31.9%. For the same compound, the growth inhibition in experiment [5] (setting [7]) is 8%; in experiment [5] (setting [8]) it was 76% (active); in experiment [5] (at 50.0 µM) it was 34.8%; in experiment [6] (setting [7]), 3%; in experiment [6] (setting [8]), 52%; in experiment [6] (at 50.0 µM) it was 71.8% (active).
